In the library only some 7.2% were active in any assay of this set; here they are far more common.
RE007 growth inh = qHTS Assay for Inhibitors of the HIV-1 protein Vpr; S. pombe RE007 Vpr strain, BacTiter-Glo ATP luminescence, 24 h; 360,000 tested, 0.21% active; Potency, µM (top dose mostly 92.2 µM), for the others: top-dose activity change, negative = less growth, actives largely listed as inhibitors; AID 651644, 2012; active means well fitted falling curve with a large enough effect; inconclusive means small, poorly fitted or top-dose-only effect; inactive means no such curve, though single readings can be large or run the other way; further: nearly all actives have a fitted effect of over 50% in size
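Fission yeast strain RE007, carrying one chromosomally integrated HIV-1 vpr copy, was seeded at OD 0.01 in PMG+AL medium with 23 nL pinned compound. After 24 h at 30 °C and 99% humidity, viability was read by BacTiter-Glo luminescence.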
Marburg entry inh = qHTS for inhibitors of binding or entry into cells for Marburg Virus. Marburg virus pseudotyped entry inhibition, cell reporter. Potency, µM (series often up to 37.8 µM), for inactives: at the top dose activity change, negative = inhibition, actives largely listed as inhibitors. 300,000 tested, 1.8% active; calls by dose curve; tested in HEK293 cells
Sm TGR inh = qHTS Assay for the Inhibitors of Schistosoma Mansoni Peroxiredoxins; Schistosoma mansoni thioredoxin glutathione reductase (TGR), Q962Y6; purified TGR, DTNB reduction, TNB absorbance 405 nm; Potency, µM (doses to about 114 µM), inactives show top-dose activity change, negative = inhibition, usual class: inhibitors; 360,000 tested, 3% active; further: nearly all actives have a fitted effect of over 60% in size
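Kinetic colorimetric format: TGR-catalysed, NADPH-driven DTNB reduction monitored via TNB absorbance. Enzyme dispensed at 20 nM; compound exposure 15 min at room temperature before reaction start.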
Lassa entry inh = qHTS for Inhibitors of binding or entry into cells for Lassa Virus; Lassa virus pseudotype entry inhibition, cell reporter; Potency, µM (titrated, usually from 37.9 µM), for the others: top-dose activity change, negative = inhibition, actives largely listed as inhibitors; 300,000 tested, 1.2% active; AID 540256, 2011; calls by dose curve; tested in HEK293 cells; further: nearly all actives have a fitted effect of over 50% in size
FMDV antiviral = High Throughput Screening for Foot and Mouth Disease Virus Antivirals; 410,000 tested, 1.2% active; AID 1159524, 2015; FMDV antiviral cell-based qHTS; Potency, µM (series often up to 57.9 µM), for inactives: top-dose activity change, negative = inhibition, most hits filed as inhibitors; calls by dose curve; tested in HEK293T cells; further: read-out not given here; nearly all actives have a fitted effect of over 45% in size
HCV inh = qHTS Assay for Inhibitors of Hepatitis C Virus (HCV) | Huh7.5.1 HCVcc-Cre infection, luciferase reporter, 44 h | Potency, µM (titrated, usually from 41.8 µM), without a hit: at the top dose activity change, negative = inhibition, usual class: inhibitors | 340,000 tested, 3.4% active | AID 651820, 2012
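Infectious HCVcc-Cre (~0.5 moi) was added to cells just after compound, with cells seeded 4 h earlier at 1,000 per well. Luciferase activity after 44 h culture reported infection; substrate was incubated 15 min at room temperature before reading.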
* = called active by the depositor; ? = inconclusive; · = not tested or not shown; [ ] = another dose, or the depositor's remark. Unless noted, the call rests on the fitted dose curve; in most records, active means well fitted curve in the direction sought with a large enough effect; inconclusive means small, poorly fitted or top-dose-only effect, or another doubt; inactive means no such curve, though single readings can be large; an effect the other way counts as inactive or inconclusive. On the % scale 0 is the no-effect control and ±100 the full control effect; potency means the concentration at half of the fitted maximal effect.

SMILES | RE007 growth inh | Marburg entry inh | Sm TGR inh | Lassa entry inh | FMDV antiviral | HCV inh
CCOC(=O)c1ccc(NC(=O)c2ccc(C)c(S(=O)(=O)N3CCOCC3)c2)cc1 | -6% | 2.8µM* | 8% | ? | 14µM* | 5µM*
Cc1ccnc(SC2CC(=O)N(c3ccc(Cl)cc3)C2=O)n1 (stereo unspecified) | 6% | · | 50µM* | · | 0% | 7%
COc1cc(-c2nnc3n2N=C(c2ccccc2)CS3)cc(OC)c1OC | 0% | ? | -13% | ? | ? | 10µM*
Cc1ccc(NC(=O)C2C3C=CC(O3)C2C(=O)O)c(C)c1 (stereo unspecified) | -18% | 7%[46.1 µM] | 35µM* | 11%[46.1 µM] | 1% | 3%
O=S(=O)(c1ccccc1)N1CCN(C2CCN(Cc3ccccc3)CC2)CC1 | -2% | -7% | 3% | -4% | 0% | ?
CC(/C=C/c1ccccc1)=N\Nc1nc2c(c(=O)[nH]c(=O)n2C)n1CCO | 7% | · | 14µM* | · | -15% | 5%
Cc1ccc2c(c1)CN(CCC(=O)NCc1cc(C)n(C)n1)CC(C)O2 (stereo unspecified) | · | · | · | · | -6% | ·
O=C(Cn1c(-c2ccccc2)c[n+]2ccsc12)c1ccc([N+](=O)[O-])cc1 | -5% | ? | 4% | -17% | 0% | 10µM*
CO/N=C/c1ccc(Sc2ccc(C)cc2)c([N+](=O)[O-])c1 | -1% | -18% | 3% | ? | -25% | ?
Cc1cccc(-c2nc(CCNC(=O)COc3ccccc3)cs2)c1 | · | · | 4% | 4%[46.1 µM] | -9% | ·
Cc1cc(Br)cn2c(Cc3ccsc3)c(-c3ccc(Cl)cc3)nc12 | -19% | · | · | · | -26% | ·
CCN(CC)C(=O)c1ccc(CS(=O)(=O)c2ccc(Br)cc2)cc1 | -1% | -1% | 5% | -5% | -22% | 9%
CN1C=C/C(=C\c2cc[n+](C)c3ccccc23)c2ccccc21 | 3.2µM* | · | -1% | · | 18µM* | 4.5µM*
COc1ccc(-c2ncnc(C(F)(F)F)c2-c2csc(C)n2)c(O)c1 | 2% | · | -5% | · | -23% | -4%
Cc1ccc(C)c(NC(=O)c2nc(-c3ccccc3)n(-c3ccccc3)n2)c1 | 1% | -26% | -27% | -30% | ? | 14%
CCOc1cccc(/C=N/NC(=S)Nc2ccccc2[N+](=O)[O-])c1O | 1% | · | -19% | · | 1.8µM* | -12%
Cc1onc(-c2ccccc2)c1C(=O)N(Cc1ccco1)Cc1cccs1 | 5% | ? | 18µM* | ? | -27% | -26%
COc1ccccc1Nc1cc(C(=O)NCc2cccs2)c2ccccc2n1 | · | ? | -1% | -16%[46.1 µM] | -3% | ·
O=[N+]([O-])c1ccc(NC(=S)N/C(=N/CS(=O)(=O)c2ccccc2)c2ccccc2)cc1 | -9% | ? | 20µM* | 1% | 8% | 14%
COc1cc(=O)n2c(c1C(=O)NC(C)c1ccco1)CCN(Cc1ccc3nsnc3c1)CC2 (stereo unspecified) | · | · | · | · | 0% | ·
CCOC(=O)c1ccc(N2N=C(C)/C(=C/C=C/c3ccco3)C2=O)cc1 | -9% | -29% | ? | ? | -1% | -10%
Nc1cccnc1Sc1cccc(Cl)c1 | 18µM* | 1% | ? | 9% | -25% | 17%
CNC(=O)/C(C#N)=C/c1c(N(Cc2ccccc2)Cc2ccccc2)nc2c(C)cccn2c1=O | -10% | ? | -9% | ? | ? | 13µM*
Clc1ccc(/C(Cc2nc3ccccc3[nH]2)=N\Nc2ccccc2)cc1 | 9% | ? | -17% | ? | -23% | 11µM*
CCN(CC)S(=O)(=O)c1cccc(C(=O)Nc2cc(C)cc(C)c2)c1 | 4% | 17% | -16% | 12% | 28% | ?
SMILES | RE007 growth inh | Marburg entry inh | Sm TGR inh | Lassa entry inh | FMDV antiviral | HCV inh
O=C(c1ccco1)[C@@H]1[C@@H]2C(=O)N(c3ccc(F)cc3)C(=O)[C@@H]2[C@H]2C=Cc3ccccc3N21 | -5% | -19% | -33% | ? | 8% | -4%
CC1CCCCC12NC(=O)N(CC(=O)OCc1ccc(Br)cc1)C2=O (stereo unspecified) | -18% | · | -2% | · | ? | 1%
COc1ccccc1NC(=O)CSc1nc(-c2ccc(C(C)(C)C)cc2)c(C#N)c(=O)[nH]1 | · | 12%[46.1 µM] | ? | 2%[46.1 µM] | -9% | ·
COc1cc(C(=O)N/N=C/c2coc3ccccc3c2=O)cc(OC)c1OC | -11% | · | 45µM* | · | -15% | 4%
Cn1c(=O)c2c(nc(N3CCOCC3)n2Cc2ccccc2F)n(C)c1=O | · | -3%[46.1 µM] | 7% | -1%[46.1 µM] | -9% | ·
COc1ccc(OC)c(-c2csc(NC(=O)C3CSC4(C)CCC(=O)N34)n2)c1 (stereo unspecified) | -20% | ? | -13% | ? | 23% | 3.2µM*
COc1ccc(Cl)cc1N1C(=O)CN(Cc2cc(OC)c(OC)c(OC)c2)C1=S | -2% | · | -5% | · | -30% | 16µM*
O=C(Nc1nc(-c2ccccc2Cl)cs1)c1cccnc1 | -7% | -15% | -8% | 4% | ? | 32µM*
CC(C)=CCC/C(C)=C/CO/N=C1\C[C@@H](O)[C@@H](O)[C@@H]2[C@@H]3C(=O)N(C[C@@H]4CCCO4)C(=O)[C@@H]3CC[C@H]12 | · | -5%[14.2 µM] | · | · | · | ·
COc1cc([C@@H]2c3cc4c(cc3[C@@H](O[C@@H]3O[C@H]5CO[C@@H](C)O[C@@H]5[C@@H](O)[C@H]3O)[C@@H]3COC(=O)[C@@H]23)OCO4)cc(OC)c1O | · | · | · | · | -16% | ·
Cc1ccccc1OCC(O)CN(Cc1ccccc1O)C1CCCCC1 (stereo unspecified) | 5% | 11µM* | 2% | -16%[46.1 µM] | 24% | -9%
CCn1c(SCC(=O)NCc2ccco2)nc2ccccc2c1=O | -6% | · | 45µM* | · | -7% | -7%
O=C(Oc1ccc(N(C(=O)c2ccncc2)S(=O)(=O)c2ccc(Cl)cc2)cc1)c1ccncc1 | -6% | · | 18µM* | · | -4% | -21%
O=C(CSc1nc2[nH]ncc2c(=O)n1-c1ccccc1Br)NCc1ccco1 | 8% | 1% | 22µM* | 3% | 15% | 14%
Cc1cc2oc(=O)cc(CSc3nnc(C)n3N)c2cc1C(C)C | -6% | 11%[46.1 µM] | 1% | 7% | -22% | 21%
COc1ccccc1-c1nn2c(-c3ccco3)nnc2s1 | 3% | ? | ? | 10% | 72% | 8%
Clc1ccc(-c2nn3c(-c4ccccc4)nnc3s2)cc1 | -3% | ? | -3% | 17% | 0% | 1%
O=C(c1ccccc1)c1ccc2nc(Nc3cc(Cl)ccc3O)c3nncn3c2c1 | · | · | -17% | ? | -17% | ·

Screening data as filed in PubChem.
